The values that follow come from PubChem BioAssay (NCATS).

Experiment [1] can be described thus: Viability qHTS for spleen associated tyrosine kinase inhibitor (SYKi) naive MV4-11 cells (AID 1963823). Also: nearly all actives have a fitted effect of over 40% in size. The procedure, abridged: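 qHTS, SYK inhibitor-naive MV4-11; 500 cells/well; 72 hr compound exposure, 37 C; CellTiter-Glo added, 10 min RT; luminescence read.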
(Quantitative high-throughput screening tests each substance at several concentrations.)

Experiment [2] is described as follows: Viability qHTS for spleen associated tyrosine kinase inhibitor (SYKi) drug resistant MV4-11 cells (AID 1963824). Also: nearly all actives have a fitted effect of over 35% in size. The procedure, abridged: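 SYK-inhibitor-resistant MV4-11 AML cells were seeded at 500 per well onto compound and cultured 72 hours (37 °C, 5% CO2). CellTiter-Glo was then added, and after 10 min at room temperature, luminescence gave viability.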

Experiment [3] is described as follows: Cellular viability qHTS for adrenocortical cancer (ACC) cell line NCI-H295R (AID 1963990). Also: nearly all actives have a fitted effect of over 60% in size. The procedure, abridged:
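Readout: CellTiter-Glo luminescence, 20 min RT. Exposure: 48 h, 37C/5% CO2. Cells: NCI-H295R, ITS-DMEM serum-free. Range: up to 46 uM. Analysis: 4PL fit, IC50 plus efficacy.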

Structures are written as SMILES. Several values for one entry are separate records, joined by “and”; a condition that tells them apart may be missing. Identical values can stand only once. Results filed as inconclusive are left out. Activity calls are given as the source filed them. Calls follow the shape of the dose curve; as a rule, active = well fitted curve in the direction sought with a large enough effect; inconclusive = small, poorly fitted or top-dose-only effect, or another doubt; inactive = no such curve, though single readings can be large; an effect the other way counts as inactive or inconclusive.
Potency is read from the fitted curve at half-maximal effect.

Regarding `CCC(=O)N1CCOc2c(cc(-c3cc(OC)cc(OC)c3)cc2C(=O)N[C@H]2CCCN(C)C2)C1`, the values for the Potency in experiment [1] and in experiment [2] were 16.6 µM (active) and 9.34 µM (active), respectively. In experiment [3], the Potency result was “inactive”.

In the case of `Cc1ccc(Nc2ncc3c(n2)N(C)C(=O)N(c2cc(NC(=O)c4cccc(C(F)(F)F)c4)ccc2C)C3)cn1`, the Potency in experiment [1] was 0.0148 µM (active); in experiment [2] it was 0.013 µM (active). The Potency entry in experiment [3] was “inactive”.

For `Cc1ccc(-c2ccc3c(ccc4sc5c(c43)NC[C@@H](C)NC5=O)n2)cn1`, the Potency in experiment [1] is 2.59 µM (active); in experiment [2], 2.91 µM (active); in experiment [3] it was 28.2 µM (active).

For the compound `C=C1[C@H](OC(=O)/C=C(\C)CC)C[C@@H](C(C)C)[C@@H]2[C@H]([C@@H](C)OC(C)=O)C(=O)C[C@@H]12`, the Potency in experiment [1] is 14.8 µM (active); in experiment [2] it was 13.2 µM (active). Also, the Potency result in experiment [3] was “inactive”.

Regarding `CN(C)Cc1cccc(N=C(c2ccccc2)c2c(O)[nH]c3cc(C(N)=O)ccc23)c1`, the Potency is 0.468 µM (active) in experiment [1]; 2.91 µM (active) and 1.18 µM (active) in experiment [2]. Moreover, the Potency entry in experiment [3] is “inactive”.

Take `COCC(=O)O[C@]1(CCN(C)CCCc2nc3ccccc3[nH]2)CCc2cc(F)ccc2[C@@H]1C(C)C`: the values for the Potency in experiment [1], in experiment [2] and in experiment [3] were 21.1 µM (active), 13.3 µM (active) and 16.4 µM (active), respectively.

In the case of `Oc1ccc(CCNCCCCCCNCCc2ccccc2)cc1O`, the values for the Potency in experiment [1], in experiment [2] and in experiment [3] were 26.6 µM (active), 21.1 µM (active) and 16.4 µM (active), respectively.

Consider `CC/C(=C(/CC)c1ccc(O)cc1)c1ccc(O)cc1`, for which the Potency in experiment [1] was 16.6 µM (active); in experiment [2], 18.6 µM (active); in experiment [3], 3.66 µM (active) and 8.91 µM (active).

Consider `COc1cc(-c2cc(-c3ccc(N4CCNCC4)cc3)cnc2C)cc(OC)c1OC`, for which the Potency was 7.42 µM (active) in experiment [1] and 8.33 µM (active) in experiment [2]. Besides, the Potency entry in experiment [3] was “inactive”.

`Cc1ccc(-n2c(C)cc(-c3nnc4n3CCCCC4)c2C)cc1`: the Potency in experiment [1] and in experiment [2] was 8.33 µM (active) in each case. For the same compound, the Potency result in experiment [3] is “inactive”.

On to `C=CC(=O)N1CC/C(=C\c2ccc(F)c([N+](=O)[O-])c2)C(=O)/C(=C/c2ccc(F)c([N+](=O)[O-])c2)C1`, for which the figures for the Potency in experiment [1], in experiment [2] and in experiment [3] were 0.0332 µM (active), 0.0332 µM (active) and 0.316 µM (active), respectively.

In the case of `CN1CCCN=C1/C=C/c1cccs1`, the Potency result in experiment [1], in experiment [2] and in experiment [3] was “inactive” in each case.

Take `CCS(=O)(=O)Nc1ccc(Oc2ccc(F)cc2F)c(-c2cn(C)c(=O)c3[nH]ccc23)c1`: the results for the Potency in experiment [1], in experiment [2] and in experiment [3] were 0.0037 µM (active), 0.0042 µM (active) and 5.01 µM (active), respectively.

In the case of `Cn1nccc1Nc1nccc(-c2cc3c(s2)C(C)(C)N(CCN2CCOCC2)C3=O)n1`, the Potency in experiment [1] and in experiment [2] was 3.72 µM (active) throughout. Moreover, in experiment [3], the Potency entry is “inactive”.

For `COc1ccc2cc1Oc1ccc(cc1)C[C@H]1c3c(cc4c(c3Oc3cc5c(cc3OC)CCN(C)[C@@H]5C2)OCO4)CCN1C`, the Potency in experiment [1] was 11.9 µM (active); in experiment [2] it was 9.44 µM (active); in experiment [3], 18.4 µM (active).

As to `Cc1cc(F)c(C(=O)Nc2cccc(-c3nncn3C(C)C)n2)cc1-n1cnc(C2CC2)c1`, the Potency in experiment [1] is 5.25 µM (active); in experiment [2] it was 5.25 µM (active); in experiment [3], 14.1 µM (active).

In the case of `CC(C)NC(=O)C1CCC(n2c(NC(=O)c3ccc(F)cc3)nc3ccc(CN4CCC(C(C)(C)O)CC4)cc32)CC1` (stereo not drawn), the Potency in experiment [1] is 1.02 µM (active); in experiment [2], 2.04 µM (active); in experiment [3], 10.1 µM (active).

With `CNC(=O)[C@@H](NC(=O)[C@H](CC(C)C)[C@H](O)C(=O)NO)C(C)(C)C`, the Potency in experiment [1] was 13.2 µM (active); in experiment [2], 10.5 µM (active). Further, in experiment [3], the Potency entry was “inactive”.

In the case of `COc1ccccc1C(=O)Nc1cc2c(cc1N1CCNC[C@H]1C)n(C)c(=O)n2C`, the Potency in experiment [1] is 5.9 µM (active); in experiment [2], 11.8 µM (active). Besides, the Potency result in experiment [3] was “inactive”.

Turning to `COC(=O)C1=C(C)NC(C)=C(C(=O)O[C@@H]2CCCN(Cc3ccccc3)C2)[C@@H]1c1cccc([N+](=O)[O-])c1`, the Potency in experiment [1] was 21.1 µM (active) and 13 µM (active); in experiment [2], 15 µM (active) and 13 µM (active); in experiment [3] it was 23.1 µM (active).

As to `COC(=O)Nc1ccc(-c2nc(N3CCOCC3)c3cnn(C4CCN(C(=O)OC)CC4)c3n2)cc1`, the Potency in experiment [1] was 0.662 µM (active); in experiment [2] it was 1.05 µM (active); in experiment [3], 2.51 µM (active).

On to `CN[C@H]1CC[C@@H](c2ccc(Cl)c(Cl)c2)c2ccccc21`, for which the Potency in experiment [1] was 6.61 µM (active); in experiment [2], 7.42 µM (active); in experiment [3], 4.61 µM (active) and 8.91 µM (active).

Regarding `C=CCNC1=C2CC(C)CC(OC)C(O)C(C)/C=C(\C)C(OC(N)=O)C(OC)/C=C/C=C(\C)C(=O)NC(=CC1=O)C2=O` (stereo not drawn), the Potency is 0.0934 µM (active) in experiment [1], 0.332 µM (active) in experiment [2] and 10 µM (active) in experiment [3].

As for `CC(C)(C)NC(=O)[C@@H]1CN(Cc2cccnc2)CCN1C[C@@H](O)C[C@@H](Cc1ccccc1)C(=O)N[C@H]1c2ccccc2C[C@H]1O`, the Potency result in experiment [1], in experiment [2] and in experiment [3] was “inactive” in each case.

Turning to `OCCN1CCN(CC/C=C2/c3ccccc3Sc3ccc(C(F)(F)F)cc32)CC1`, the Potency in experiment [1] is 21.1 µM (active); in experiment [2], 21.1 µM (active); in experiment [3], 16.4 µM (active).

Turning to `CC(=O)N1c2ccc(-c3ccc(C(=O)O)cc3)cc2[C@H](Nc2ccc(Cl)cc2)C[C@@H]1C`, the values for the Potency in experiment [1], in experiment [2] and in experiment [3] were 0.0525 µM (active), 0.059 µM (active) and 3.98 µM (active), respectively.
